Measured values published in PubChem BioAssay (NCATS).
Several values for one entry are separate records, joined by “and”; a condition that tells them apart may be missing. Equal entries are not always repeated. Results filed as inconclusive are left out. Activity calls are given as the source filed them. Calls come from the whole dose curve; as a rule, active = well fitted curve in the direction sought with a large enough effect; inconclusive = small, poorly fitted or top-dose-only effect, or another doubt; inactive = no such curve, though single readings can be large; an effect the other way counts as inactive or inconclusive.

Legend:
[1] = biological target: ATP-dependent 6-phosphofructokinase (Trypanosoma brucei brucei) (UniProt O15648); test: qHTS Assay to Find Inhibitors of T. brucei phosphofructokinase: hit validation (AID 492961);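 note: luminescence reports ADP formed as PFK phosphorylates fructose-6-phosphate with ATP; % is set by controls: 0 for no effect and ±100 for the full control effect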
In short: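 PFK 1.25 nM, F6P 0.5 mM, ATP 0.1 mM, MgCl2 5 mM, 0.1 M TEA pH 8.0, Tween20 0.01%, BSA 0.1%; 45 min RT. ADP-Glo two-step detection, luminescence. qHTS titration; curve fitting with curve-class categorization.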

[2] = qHTS profiling for inhibitors of Plasmodium falciparum proliferation (AID 504749); note: potency is the fitted concentration of half-maximal effect;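 for activity, negative = inhibition: 0% = DMSO vehicle and full inhibition = artemisinin control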; for all read-outs here: nearly all actives have a fitted effect of over 60% in size; details: P. falciparum in erythrocytes, SYBR Green DNA, 72 h; for activity, negative = inhibition: at 28.7 µM (top of the series)
In short: (§1)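 Fluorescence of SYBR Green-bound parasite DNA, read at 485/535 nm, served as the growth measure. Infected erythrocytes were cultured with compound 72 h; artemisinin (0.29 uM) and DMSO wells defined the normalization range.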

3D7 = test: as above; details: P. falciparum in erythrocytes, SYBR Green DNA, 72 h; series mostly up to 28.7 µM
In short: as §1

ATS189 = test: as above; details: P. falciparum in erythrocytes, SYBR Green DNA, 72 h; series mostly up to 28.7 µM
In short: as §1

ATS95 = test: as above; details: P. falciparum in erythrocytes, SYBR Green DNA, 72 h; series mostly up to 28.7 µM
In short: as §1

C2A = test: as above; details: P. falciparum in erythrocytes, SYBR Green DNA, 72 h; series mostly up to 28.7 µM
In short: as §1

CP185 = test: as above; details: P. falciparum in erythrocytes, SYBR Green DNA, 72 h; series mostly up to 28.7 µM
In short: as §1

CP217 = test: as above; details: P. falciparum in erythrocytes, SYBR Green DNA, 72 h; series mostly up to 28.7 µM
In short: as §1

CP238 = test: as above; details: P. falciparum in erythrocytes, SYBR Green DNA, 72 h; series mostly up to 28.7 µM
In short: as §1

CP250 = test: as above; details: P. falciparum in erythrocytes, SYBR Green DNA, 72 h; series mostly up to 28.7 µM
In short: as §1

CP252 = test: as above; details: P. falciparum in erythrocytes, SYBR Green DNA, 72 h; series mostly up to 28.7 µM
In short: as §1

CP256 = test: as above; details: P. falciparum in erythrocytes, SYBR Green DNA, 72 h; series mostly up to 28.7 µM
In short: as §1

CP265 = test: as above; details: P. falciparum in erythrocytes, SYBR Green DNA, 72 h; series mostly up to 28.7 µM
In short: as §1

CP286 = test: as above; details: P. falciparum in erythrocytes, SYBR Green DNA, 72 h; series mostly up to 28.7 µM
In short: as §1

Dd2 = test: as above; details: P. falciparum in erythrocytes, SYBR Green DNA, 72 h; series mostly up to 28.7 µM
In short: as §1

HB3 = test: as above; details: P. falciparum in erythrocytes, SYBR Green DNA, 72 h; series mostly up to 28.7 µM
In short: as §1

P94_40 = test: as above; details: P. falciparum in erythrocytes, SYBR Green DNA, 72 h; series mostly up to 28.7 µM
In short: as §1

CP191 = test: as above; details: P. falciparum in erythrocytes, SYBR Green DNA, 72 h; series mostly up to 28.7 µM
In short: as §1

CP262 = test: as above; details: P. falciparum in erythrocytes, SYBR Green DNA, 72 h; series mostly up to 28.7 µM
In short: as §1

DFO2036 = test: as above; details: P. falciparum in erythrocytes, SYBR Green DNA, 72 h; series mostly up to 28.7 µM
In short: as §1

Chain of ATP-dependent 6-phosphofructokinase (Trypanosoma brucei brucei) (O15648 whole entry, looked up): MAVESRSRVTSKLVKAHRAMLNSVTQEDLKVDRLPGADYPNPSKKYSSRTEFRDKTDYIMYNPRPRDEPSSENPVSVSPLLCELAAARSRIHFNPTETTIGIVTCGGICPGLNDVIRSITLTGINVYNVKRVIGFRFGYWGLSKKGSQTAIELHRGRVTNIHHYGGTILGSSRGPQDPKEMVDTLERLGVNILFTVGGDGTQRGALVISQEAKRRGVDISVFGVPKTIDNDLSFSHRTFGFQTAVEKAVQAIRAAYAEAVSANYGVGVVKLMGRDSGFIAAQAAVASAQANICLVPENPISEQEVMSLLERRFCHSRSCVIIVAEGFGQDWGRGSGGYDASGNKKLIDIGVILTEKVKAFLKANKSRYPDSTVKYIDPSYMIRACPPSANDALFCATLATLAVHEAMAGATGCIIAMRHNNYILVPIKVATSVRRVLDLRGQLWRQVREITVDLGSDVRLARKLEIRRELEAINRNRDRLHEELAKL

C/C(=C(/CCOC(=O)C(C)C)SS/C(CCOC(=O)C(C)C)=C(\C)N(C=O)Cc1cnc(C)nc1N)N(C=O)Cc1cnc(C)nc1N
inactive: Potency [1] | activity, negative = inhibition ([2]; parasite line B) -17.2% | Potency (3D7) | Potency (ATS189) | Potency (ATS95) | Potency (C2A) | Potency (CP185) | Potency (CP217) | Potency (CP238) | Potency (CP250) | Potency (CP252) | Potency (CP256) | Potency (CP265) | Potency (CP286) | Potency (Dd2) | Potency (HB3) | Potency (P94_40)

CNC1=CN(O)C(c2ccccc2)=c2cc(Cl)ccc2=N1
active: Potency ([2]; parasite line A) 3.55 µM | Potency ([2]; parasite line B) 2.24 µM and 11.2 µM | Potency (3D7) 1 µM | Potency (ATS189) 4.47 µM | Potency (ATS95) 5.01 µM | Potency (CP191) 0.1 µM | Potency (CP252) 8.91 µM | Potency (CP265) 6.31 µM | Potency (CP286) 4.47 µM | Potency (DFO2036) 3.16 µM | Potency (P94_40) 5.62 µM
inactive: Potency [1] | Potency (CP238) | Potency (CP256) | Potency (CP262) | Potency (Dd2) | Potency (HB3)

CC1=C[C@@H](O)CC(C)(C)[C@@H]1/C=C/C(C)=C/C=C/C(C)=C/C=C/C=C(C)/C=C/C=C(C)/C=C/C1=C(C)C[C@H](O)CC1(C)C
inactive: Potency [1] | activity, negative = inhibition ([2]; parasite line A) -23.3% | Potency (ATS189) | Potency (CP185) | Potency (CP191) | Potency (CP238) | Potency (CP250) | Potency (CP252) | Potency (CP256) | Potency (CP262) | Potency (CP286) | Potency (DFO2036)
active: Potency (3D7) 10 µM | Potency (Dd2) 12.6 µM | Potency (HB3) 11.2 µM

C[C@]12CC[C@@H]3c4ccc(O)cc4C[C@@H](CCCCCCCCCS(=O)CCCC(F)(F)C(F)(F)F)C3[C@@H]1CC[C@@H]2O (some centres undefined)
active: Potency ([2]; parasite line A) 11.2 µM | Potency ([2]; parasite line B) 10 µM | Potency (3D7) 10 µM | Potency (ATS189) 7.94 µM | Potency (ATS95) 8.91 µM | Potency (C2A) 10 µM | Potency (CP185) 8.91 µM | Potency (CP191) 7.94 µM | Potency (CP217) 8.91 µM | Potency (CP238) 7.94 µM | Potency (CP252) 8.91 µM | Potency (CP265) 11.2 µM | Potency (CP286) 11.2 µM | Potency (DFO2036) 11.2 µM | Potency (Dd2) 7.08 µM | Potency (HB3) 5.01 µM | Potency (P94_40) 5.62 µM
inactive: Potency [1] | Potency (CP262)

OCC(O)C(O)C(O)C(O)CO (centres undefined)
inactive: Potency [1] | activity, negative = inhibition ([2]; parasite line B) 7.82% | Potency (3D7) | Potency (ATS189) | Potency (ATS95) | Potency (C2A) | Potency (CP185) | Potency (CP191) | Potency (CP217) | Potency (CP238) | Potency (CP250) | Potency (CP252) | Potency (CP256) | Potency (CP262) | Potency (CP265) | Potency (CP286) | Potency (DFO2036) | Potency (Dd2) | Potency (HB3) | Potency (P94_40)

Cc1c(C)c2c(c(C)c1O)CCC(C)(CCCC(C)CCCC(C)CCCC(C)C)O2 (centres undefined)
inactive: Potency [1] | activity, negative = inhibition ([2]; parasite line A) 15.7% | activity, negative = inhibition ([2]; parasite line B) 8.58% | Potency (3D7) | Potency (ATS189) | Potency (ATS95) | Potency (C2A) | Potency (CP185) | Potency (CP191) | Potency (CP217) | Potency (CP238) | Potency (CP250) | Potency (CP252) | Potency (CP256) | Potency (CP262) | Potency (CP265) | Potency (CP286) | Potency (DFO2036) | Potency (HB3) | Potency (P94_40)

CCC(C)C(N)C(=O)O (centres undefined)
inactive: Potency [1] | activity, negative = inhibition ([2]; parasite line B) -1.6% | Potency (3D7) | Potency (ATS189) | Potency (ATS95) | Potency (C2A) | Potency (CP185) | Potency (CP191) | Potency (CP217) | Potency (CP238) | Potency (CP250) | Potency (CP252) | Potency (CP256) | Potency (CP262) | Potency (CP265) | Potency (CP286) | Potency (DFO2036) | Potency (Dd2) | Potency (HB3) | Potency (P94_40)

Cn1cc(C(=O)[C@@H]2CCc3[nH]cnc3C2)c2ccccc21
inactive: Potency [1] | activity, negative = inhibition ([2]; parasite line A) 5.71% | activity, negative = inhibition ([2]; parasite line B) 16.1% | Potency (3D7) | Potency (ATS189) | Potency (ATS95) | Potency (C2A) | Potency (CP185) | Potency (CP191) | Potency (CP217) | Potency (CP238) | Potency (CP250) | Potency (CP252) | Potency (CP256) | Potency (CP262) | Potency (CP265) | Potency (CP286) | Potency (DFO2036) | Potency (Dd2) | Potency (HB3) | Potency (P94_40)
